# The supplement of paper PMC4894684
# Structures can show the parent of a compound that is named as a salt. ± gives the standard deviation of the averaged measurements.
# Test system: Toxoplasma gondii RH (in HFF)
# Experiment: parasite growth relative to the screen mean (all compounds = 100%); higher = less inhibition of parasite growth
# Conditions: 5 µM; 72 h; oxygen 21 %
# In short: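 Values give growth relative to the screen mean. The screen mean (all compounds) is set at 100%, and two screens were averaged. Compounds at 5 µM final were placed on confluent human foreskin fibroblasts, which were infected within 2 h with RH β-Gal–GFP Toxoplasma (MOI 1:5) and kept 72 h at 21% O2 before a CPRG β-Gal readout against in-plate standard curves.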
row,SMILES,parasite growth [%]
1,CCCCN1CCCC1CNC(=O)c1cc(C#N)c2ccccc2c1OC (stereo not drawn) [Nafadotride],127 ± 15
2,c1cc2c3c(c1)c1c(n3CCNC2)CCCC1 [WAY 629 hydrochloride],130 ± 4
3,CC(=O)N[C@@H](CC(=O)N[C@@H](CCC(=O)O)C(=O)O)C(=O)O [Spaglumic acid],131 ± 6.6
4,O=C1C(Cl)=C(NCCN2CCOCC2)C(=O)c2ncccc21,25.7 ± 24
5,Cn1cc(C2=C(c3ccc(Cl)cc3Cl)C(=O)NC2=O)c2ccccc21,136 ± 4.2
6,CC1=C(/C=C/C(C)=C/C=C/C(C)=C/C(=O)O)C(C)(C)CCC1 [Retinoic acid],85 ± 12
7,CN1CCc2cc(Cl)c(O)cc2[C@@H](c2ccccc2)C1,120 ± 46
8,Cc1ccccc1C(=O)c1ccc(Nc2ccc(Br)cc2N)cc1Cl,172 ± 48
9,Cc1nc2c(c(=O)[nH]1)CSCC2,122 ± 32
10,COc1nc(C)nc(Cl)c1NC1=NCCN1 [Moxonidine hydrochloride],108 ± 27
11,Nc1ccc(-c2cccc3c(=O)cc(N4CCOCC4)oc23)cc1,104 ± 7.9
12,c1ccc(C(NCc2cccnc2)(c2ccccc2)c2ccccc2)cc1,48.8 ± 13
13,CC(C)(C)NC[C@H](O)COc1nsnc1N1CCOCC1 [(S)-Timolol maleate],119 ± 1.7
14,Cc1nnc(-c2ccc3occ(-c4ccc([S+](C)[O-])cc4)c3c2)o1 (stereo not drawn),83.7 ± 4.5
15,COc1cc(C(=O)OCCCN2CCCN(CCCOC(=O)c3cc(OC)c(OC)c(OC)c3)CC2)cc(OC)c1OC [Dilazep dihydrochloride],54.3 ± 11
16,O=c1c(-c2ccc(O)cc2)coc2cc(O)cc(O)c12 [Genistein],148 ± 28
17,O=S(=O)(c1cccc2c(Cl)cccc12)N1CCCNCC1 [ML 9 hydrochloride],122 ± 19
18,CC(C)(C)c1ccc(/C=C/C(=O)Nc2ccc3c(c2)OCCO3)cc1,133.4 ± 1
19,COc1ccc2[nH]c(-c3ccccc3)c(CCNC(C)=O)c2c1 [2-Phenylmelatonin],149 ± 20

row,SMILES,parasite growth [%]
1,COC(=O)/C=C/c1cccc(N(Cc2ccc(-c3ccc(N(C)C)cc3)cc2)C(=O)C2CCCCC2)c1 [Fexaramine],159 ± 7.7
2,Cn1ccc2cc(NC(=O)Nc3cccnc3)ccc21,129 ± 6.5
3,CCCCCCCCCCCCCCCC(=O)NCCO [Palmitoylethanolamide],64.8 ± 16
4,CCN(CC)CCCCNc1ncc2cc(-c3c(Cl)cccc3Cl)c(NC(=O)NC(C)(C)C)nc2n1,< 0
5,COc1ccc2cc([C@H](C)C(=O)O)ccc2c1 [Naproxen sodium],89.9 ± 13
6,CC(=N)NCc1cccc(CN)c1 [1400W dihydrochloride],74 ± 48
7,CCc1c2c(nc3ccc(O)cc13)-c1cc3c(c(=O)n1C2)COC(=O)[C@]3(O)CC,110.2 ± 0.25
8,N[C@@H](C(=O)O)c1ccc(C(=O)O)c(C(=O)O)c1,117 ± 7.7
9,CSc1nc(NC2CCCC2)c([N+](=O)[O-])c(NC2CCCC2)n1,35.6 ± 32
10,O=C(O)c1cccnc1C(=O)O [Quinolinic acid],125 ± 12
11,CC(C)NCC(O)c1ccc(NS(C)(=O)=O)cc1 (stereo not drawn) [Sotalol hydrochloride],108 ± 6.9
12,NC(=O)CNCCC(c1ccccc1)c1ccccc1 [N20C hydrochloride],71.4 ± 14
13,CCCCOC(=O)c1cc2c(cn1)[nH]c1ccccc12,150 ± 37
14,CCOC(=O)c1c(C)[nH]c2ccc3c(c12)CN1CCc2cc(OC)ccc2C1O3 (stereo not drawn),16.8 ± 6.5
15,O=[N+]([O-])c1cc2nc(O)c(O)nc2cc1[N+](=O)[O-],91.7 ± 27
16,NC(C(=O)O)c1ccc(C(=O)O)c(C(=O)O)c1 (racemic),101 ± 31
17,CC#C[C@]1(O)CC[C@H]2[C@@H]3CCC4=CC(=O)CCC4=C3[C@@H](c3ccc(N(C)C)cc3)C[C@@]21C [Mifepristone],135 ± 14
18,Cc1cccc(C)c1NC(=O)C[N+](C)(C)C,123 ± 18
19,OC[C@H]1NC[C@@H](O)[C@@H](O)[C@@H]1O [1-Deoxymannojirimycin hydrochloride],141 ± 9.1
